Screens (PubChem BioAssay)
The list is not random: actives were taken first. Their share in the collection is about 0.45%.
Pin1 inhibitor: qHTS Assay to Find Inhibitors of Pin1 | Peptidyl-prolyl cis-trans isomerase NIMA-interacting 1 (Homo sapiens), Q13526 | Pin1 FP peptide displacement, HiFluor488, 10 min | Potency, µM (doses to about 115 µM), for inactives: at the highest dose activity, negative = inhibition, actives largely listed as inhibitors | 0.009% of 390,000 active; active = well fitted inhibition curve with a large enough effect in the polarisation, with a control signal flat, not every such curve was filed as active; inconclusive = small, poorly fitted or top-dose-only effect, or effect the other way, or a change in a side signal; inactive = no such curve, though single readings can be large or run the other way; the % refers to the polarisation; note: % is set by controls: 0 for no effect and ±100 for the full control effect
Target sequence (Q13526 whole entry, looked up): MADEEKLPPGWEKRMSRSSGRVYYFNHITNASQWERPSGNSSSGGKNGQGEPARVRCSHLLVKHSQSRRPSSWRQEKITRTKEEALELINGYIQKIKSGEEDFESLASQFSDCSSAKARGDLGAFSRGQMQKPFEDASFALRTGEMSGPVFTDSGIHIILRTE
B2AR arrestin: qHTS assay of beta-arrestin-biased ligands of beta2-adrenergic receptor; 0.02% of 330,000 active; Beta-2 adrenergic receptor (Homo sapiens), P07550; beta-arrestin recruitment to beta2AR, cell-based reporter; Potency, µM (series often up to 46.1 µM), for inactives: at the highest dose activation, hits mostly activators;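 note: 0% = DMSO controls and full agonism = EC100 isoproterenol or metaproterenol; nearly all actives have a fitted effect of over 65% in size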
Chronic BCR inh: qHTS Assay to Find Inhibitors of Chronic Active B-Cell Receptor Signaling; ABC-DLBCL IkBa-CBG/CBR reporter, luminescence ratio, 4 h; Potency, µM (doses to about 46.1 µM), for inactives: top-dose activity change, negative = inhibition, usual class: inhibitors; 0.05% of 340,000 active; active = well fitted inhibition curve with a large enough effect in the signal ratio, with a control signal flat, not every such curve was filed as active; inconclusive = small, poorly fitted or top-dose-only effect, or effect the other way, or a change in a side signal; the % refers to the signal ratio;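 note: plate controls were basal doxycycline-induced cells for no effect and cells given 10 µM MG132 for full effect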
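TMD8 ABC-DLBCL cells carrying doxycycline-inducible green luciferase fused to IkappaBalpha plus unfused red luciferase were exposed to compounds (up to 46 uM) for 4 hrs at 37C. Activity came from the overlap-corrected green/red luminescence ratio.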
Tb PGK inh: qHTS Assay to Find Inhibitors of Phosphoglycerate Kinase; Phosphoglycerate kinase, glycosomal (Trypanosoma brucei brucei), P07378; Potency, µM (highest dose often 57.5 µM), for inactives: at the top dose activity change, negative = inhibition, most hits filed as inhibitors; PGK/GAPDH coupled, Kinase-Glo luminescence, 60 min; 0.043% of 380,000 active; AID 602233, 2012; note: % is set by controls: 0 for no effect and ±100 for the full control effect; nearly all actives have a fitted effect of over 60% in size
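Luminescent ATP detection (Kinase-Glo Plus) follows a 60-minute room-temperature incubation, with wells lacking PGK as controls. Buffer: 100 mM TEA (pH 7.6), 5 mM MgCl2, 0.01% Tween-20. Coupling enzyme GAPDH (100 nM final) supplies unstable 1,3-BPG in-well.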
Anesthetic bind: qHTS Assay for Identification of Novel General Anesthetics. apoferritin/1-aminoanthracene competitive binding, fluorescence. 0.074% of 350,000 active. Potency, µM (doses to about 77.5 µM), for inactives: top-dose activity change, negative = displacement, actives largely listed as inhibitors. Ferritin light chain (Equus caballus), P02791. AID 485281, 2010; note: % is set by controls: 0 for no effect and ±100 for the full control effect; nearly all actives have a fitted effect of over 20% in size
Target sequence (P02791 2-175 limits assumed): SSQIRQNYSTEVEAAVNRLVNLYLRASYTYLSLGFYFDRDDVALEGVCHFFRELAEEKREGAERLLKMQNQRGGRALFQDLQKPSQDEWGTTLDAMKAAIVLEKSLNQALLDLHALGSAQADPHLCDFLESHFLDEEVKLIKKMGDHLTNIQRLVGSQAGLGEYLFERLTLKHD
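In PBS, apoferritin at 10 uM is loaded with 1-AMA from a 50% saturated solution. After 10 min of compound exposure at ambient temperature, reduced 535 nm fluorescence indicates probe displacement.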
FEN1 inh-1: qHTS Assay for the Inhibitors of Human Flap endonuclease 1 (FEN1); Recombinant FEN1 flap cleavage, fluorescence, 15 min; Potency, µM (series often up to 114 µM), for inactives: top-dose activity change, negative = inhibition, most hits filed as inhibitors; P39748; 0.35% of 390,000 active; note: % is set by controls: 0 for no effect and ±100 for the full control effect; nearly all actives have a fitted effect of over 65% in size
Target sequence (P39748 whole entry, looked up): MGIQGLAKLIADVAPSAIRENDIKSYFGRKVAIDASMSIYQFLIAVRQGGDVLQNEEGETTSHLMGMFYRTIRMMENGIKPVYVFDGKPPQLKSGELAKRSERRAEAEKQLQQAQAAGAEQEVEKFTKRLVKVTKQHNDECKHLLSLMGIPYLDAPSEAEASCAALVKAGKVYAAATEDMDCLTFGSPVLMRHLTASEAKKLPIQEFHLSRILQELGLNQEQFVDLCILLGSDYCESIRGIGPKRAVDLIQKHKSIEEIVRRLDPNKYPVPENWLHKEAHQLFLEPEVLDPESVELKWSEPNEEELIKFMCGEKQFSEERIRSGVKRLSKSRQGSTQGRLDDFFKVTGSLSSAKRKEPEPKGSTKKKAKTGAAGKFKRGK
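FEN1 at 10 nM, compound pretreatment for 15 min (room temperature), 50 nM final substrate to initiate; endpoint reads at 0 and 15 min; DMSO-only plates used as vehicle background.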
FEN1 inh-2: qHTS Assay for the Inhibitors of FEN1: Confirmatory Assay for Cherry-picked Compounds; 79% of 880 active; shares compounds with FEN1 inh-1; FEN1 flap cleavage, TAMRA/BHQ2 fluorogenic DNA substrate; Potency, µM, usual class: inhibitors; note: nearly all actives have a fitted effect of over 60% in size
* = called active by the depositor; i = inactive; u = inconclusive; x = no result given; [ ] = another dose, or the depositor's remark. Unless noted, calls come from the whole dose curve; as a rule, active = well fitted curve in the direction sought with a large enough effect; inconclusive = small, poorly fitted or top-dose-only effect, or another doubt; inactive = no such curve, though single readings can be large; an effect the other way counts as inactive or inconclusive. Potency is the fitted concentration of half-maximal effect.

SMILES	Pin1 inhibitor	B2AR arrestin	Chronic BCR inh	Tb PGK inh	Anesthetic bind	FEN1 inh-1	FEN1 inh-2
c1ccc(CNc2c3ccccc3nc3ccccc23)cc1	1%	3%	u	i	-4%	u	11*
O=C(O)c1ccc(C=NN=Cc2ccco2)cc1	-4%	x	x	-3%	x	1%	x
COc1ccc(CNc2ccc3cn[nH]c3c2)c(OC)c1OC	-5%	0%	14%	-5%	-20%	5%	x
Cc1ccc(NS(=O)(=O)c2cc3c(cc2F)NC(=O)CC3)cc1Cl	-4%	x	x	x	x	x	x
CC1=Nc2ccccc2/C1=C\c1nc(-c2ccc(F)cc2)oc1O	u	0%	u	4%	u	71µM*	24*
CN(c1ccccc1)c1ccc(/C=C(/CCC(=O)O)c2nc3ccccc3s2)cc1[N+](=O)[O-]	x	x	x	u	x	50µM*	67*
O=C1[C@H]2[C@H]3[C@H](O)[C@H](O)C/C(=N/OCc4ccccc4)[C@@H]3CC[C@@H]2C(=O)N1c1cccc(Oc2ccccc2)c1	x	x	x	x	3%[15.3 µM]	x	x
CCCCC(OC(=O)CNC(=O)c1ccccc1)C(=O)Nc1cc(C(F)(F)F)ccc1Cl (stereo not given)	2%	x	x	x	x	x	x
Cc1ccc(NS(=O)(=O)c2cc3c(cc2N(C)C)NC(=O)CC3)cc1C	-7%	x	x	x	x	x	x
O=C(O)CCNc1ccc(NCCC(=O)O)c2c1C(=O)c1ccccc1C2=O	u	0%	u	u	-8%	18µM*	38*
Cc1ccc(NS(=O)(=O)c2ccc3c(c2)CCC(C)(C)O3)cc1C	89%	x	x	x	x	x	x
O=c1c2ccccc2nc2sc(NCc3ccc(Cc4ccccc4)cc3)nn12	8%	x	x	x	x	x	x
CC(C)c1ccc(Cn2cnc3c(cnn3C(C)(C)C)c2=O)cc1	x	x	x	x	x	-18%	x
O=C1CCc2cc(S(=O)(=O)Nc3ccc4c(c3)CCC4)ccc2N1	2%	x	x	x	x	x	x
COc1cccc2c1C(=O)c1c(O)c3c(c(O)c1C2=O)CC(O)(C(C)=O)CC3OC1CC(O)C(O)C(C)O1 (stereo not given)	u	x	x	-10%	x	28µM*	85*
Cc1ccc(C(=O)/C=C/c2cc(Br)cc(Br)c2O)o1	19%	-1%	u	-1%	-3%	u	85*
CC(OC(=O)/C(C#N)=C/c1ccc(N(C)C)cc1)C(=O)N(C)Cc1ccccc1 (stereo not given)	u	0%	u	-4%	-10%	u	76*
COc1cc2c(NC3CCN(C)CC3)nc(N3CCCN(C)CC3)nc2cc1OCCCCCC(N)=O	x	x	x	x	x	0%	x
CC1CCCCC1NC(=O)COC(=O)c1ccc([N+](=O)[O-])o1 (stereo not given)	0%	0%	11%	2%	x	-26%	9.5*
CSc1ccc(/C=C2\C=Cc3cc([N+](=O)[O-])ccc32)cc1	x	x	x	x	x	-1%	x
CCN(CC)CCCNc1ccc2ncn3c4ccc(O)cc4c(=O)c1c23	x	x	x	-6%	x	10µM*	8.5*
COc1cccc(C2c3c(ncn(-c4cccc(OC)c4)c3=N)Oc3ccc4ccccc4c32)c1 (stereo not given)	6%	x	x	x	x	x	x
Oc1c(Cl)cc(CN2CCOCC2)c2cccnc12	-4%	3%	-10%	i	x	u	x
COc1cc(/C=C2\CC/C(=C\c3cc(OC)c(OC)c(OC)c3)C2=O)cc(OC)c1OC	u	0%	-4%	-5%	3%	-4%	x
COc1cc(F)c(S(=O)(=O)N2CCN(S(=O)(=O)c3cccc(NC(C)=O)c3)CC2)c(F)c1	5%	x	x	x	x	x	x
SMILES	Pin1 inhibitor	B2AR arrestin	Chronic BCR inh	Tb PGK inh	Anesthetic bind	FEN1 inh-1	FEN1 inh-2
C=CCOc1ccc(Br)cc1/C=C1/SC(=Nc2ccc(C(=O)O)cc2)NC1=O	60%	0%	u	u	-2%	25µM*	u
O=S(=O)(c1cccc(O)c1)N1CCN(S(=O)(=O)c2c(F)cccc2F)CC1	-6%	x	x	x	x	x	x
O=c1cc(-c2ccc(O)cc2)oc2cc(O)c(C3OC(CO)C(O)C(O)C3O)c(O)c12 (stereo not given)	u	-1%	u	u	3%	u	x
Cc1cccc(Nc2nc(C#N)nc(NC3CCCC3)n2)c1	8%	x	x	x	x	x	x
O=C1NC(=S)S/C1=C\c1cc(Cl)cc(Cl)c1O	20%	x	x	u	x	u	85*
O=C1[C@H]2[C@H]3[C@H](O)[C@H](O)C/C(=N/OCc4ccccc4)[C@H]3CC[C@@H]2C(=O)N1c1cccc(Oc2ccccc2)c1	x	x	x	x	-13%[15.3 µM]	x	x
O=C1N=c2ccccc2=C1c1sc(=S)n(NC(=O)c2cccc(O)c2)c1O	-14%	0%	u	-2%	-11%	-1%	x
O=C(O)CN1C(=O)/C(=C/c2ccc(N3CCCCC3)o2)SC1=S	u	-1%	u	-29%	0%	45µM*	48*
NC(=O)C1CCN(c2ncc(-c3ccc4c(c3)OCCO4)s2)CC1	-3%	x	x	x	x	x	x
COc1ccc(/C=N/Nc2cc(C)nc3ccc(OC)cc23)c(OC)c1	2%	-1%	u	7%	61%	22µM*	19*
O=C1CCCC2=C1C1(CCCC1)N=C(Nc1nc3ccccc3n1Cc1ccccc1)N2	6%	x	x	x	x	x	x
Cc1cccc(NC(=O)CN2C(=O)S/C(=C\c3cccn3-c3cccc(C(=O)O)c3)C2=O)c1	x	0%	14%	-18%	-18%	u	76*
O=C1CCc2cc(S(=O)(=O)NCc3ccccc3)ccc2N1	5%	x	x	x	x	x	x
COC1=CC(=O)c2ccccc2C1=O	-3%	-1%	u	-7%	x	10µM*	x
O=C(COC(=O)c1ccc([N+](=O)[O-])o1)NC1CCS(=O)(=O)C1 (stereo not given)	-18%	0%	6%	1%	-2%	u	7.6*
Cc1ccc(NC(=O)CN2C(=O)S/C(=C\c3cccn3-c3cccc(C(=O)O)c3)C2=O)c(C)c1	x	0%	6%	u	-14%	u	x
O=S(=O)(c1ccc(Cl)cc1)N1CCN(S(=O)(=O)c2ccc3c(c2)OCCO3)CC1	-3%	x	x	x	x	x	x
O=C(COC(=O)c1ccc([N+](=O)[O-])o1)NCc1ccc(F)cc1	-6%	3%	1%	2%	x	u	13*
O=C(N/N=C/c1cn(Cc2cccc(F)c2)c2ccccc12)c1cc(O)cc(O)c1	x	-1%	u	4.5µM*	-16%	22µM*	60*
